From PubChem BioAssay (EPA / NIEHS)
Calls of active or inactive are those of the source. How the source made its calls: active means hit-call score of the fitted dose curve at least 0.9, where 1 is the maximum; inactive means score below 0.9.

What was measured:
Conditions in all cases: mRNA level, 48 h; actives raise or lower the signal
[1] = read-out: Alpha-fetoprotein (AFP) gene, AFP (gene 174); assay: LTEA_HepaRG_AFP: Life Technologies and Expression Analysis (LTEA) Assay for Alpha-fetoprotein (AFP) gene using HepaRG (AID 2283472)
Outline: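 Human HepaRG cells plated 48 h, then switched to serum-free induction medium and exposed in duplicate for 48 h to 8-point half-log series from 100 uM in 0.5% DMSO. AFP mRNA by qRT-PCR, normalized to ACTB, GAPDH, POLR2A; bidirectional fit versus DMSO.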

BCL2L11 (gene 10018) = assay: LTEA_HepaRG_BCL2L11: Life Technologies and Expression Analysis (LTEA) Assay for Bcl-2 (BCL2L11) gene using HepaRG (AID 2283473)
Outline: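 Read-out is BCL2L11 transcript level by qRT-PCR, normalized to three housekeeping genes and fitted bidirectionally against 0.5% DMSO vehicle. HepaRG cells received chemicals for 48 h in serum-free induction medium, 100 uM down in half-log dilutions.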

[2] = read-out: Apolipoprotein A-V (APOA5) gene, APOA5 (gene 116519); assay: LTEA_HepaRG_APOA5: Life Technologies and Expression Analysis (LTEA) Assay for Apolipoprotein A-V (APOA5) gene using HepaRG (AID 2283474)
Outline: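 Readout is APOA5 transcript level by qRT-PCR on Fluidigm dynamic arrays, normalized to three housekeeping genes. HepaRG cultures received chemicals for 48 h at up to 100 uM (half-log steps, 0.5% DMSO), with gain or loss scored relative to DMSO.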

[3] = read-out: Apoptosis regulator Bcl-2 (Homo sapiens) (UniProt P10415); assay: LTEA_HepaRG_BCL2: Life Technologies and Expression Analysis (LTEA) Assay for Bcl-2 gene using HepaRG (AID 2283475)
Outline: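 Differentiated HepaRG cells in serum-free induction medium were exposed for 48 h to eight half-log concentrations up to 100 uM in 0.5% DMSO, in duplicate. BCL2 mRNA was quantified by TaqMan qRT-PCR normalised to ACTB, GAPDH and POLR2A, with bidirectional fitting versus DMSO.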

[4] = read-out: Bcl-2 (BID) gene, BID (gene 637); assay: LTEA_HepaRG_BID: Life Technologies and Expression Analysis (LTEA) Assay for Bcl-2 (BID) gene using HepaRG (AID 2283476)
Outline: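 Differentiated HepaRG cells in serum-free induction medium were exposed in duplicate for 48 h to eight half-log concentrations up to 100 uM in 0.5% DMSO. BID mRNA was quantified by qRT-PCR, normalized to ACTB, GAPDH and POLR2A.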

Caspase-3 (Homo sapiens) = Caspase-3 (Homo sapiens) (UniProt P42574); assay: LTEA_HepaRG_CASP3: Life Technologies and Expression Analysis (LTEA) Assay for cysteine-aspartic acid protease (CASP3) using HepaRG (AID 2283477)
Outline: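 Read-out is CASP3 mRNA level by TaqMan qRT-PCR in human HepaRG cells after 48 h chemical exposure. Eight half-log concentrations topping at 100 uM were tested in 0.5% DMSO; gain or loss was fitted relative to DMSO.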

[5] = read-out: Cytochrome P450 (CYP1A2), CYP1A2 (gene 1544); assay: LTEA_HepaRG_CYP1A2: Life Technologies and Expression Analysis (LTEA) Assay for Cytochrome P450 (CYP1A2) using HepaRG (AID 2283479)
Outline: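 CYP1A2 transcript induction or loss, quantified by Fluidigm qRT-PCR against three housekeeping genes, was fitted bidirectionally against 0.5% DMSO controls. Human HepaRG cells received eight half-log concentrations from 100 uM over 48 h.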

[6] = read-out: cysteine-aspartic acid protease (CASP8), CASP8 (gene 841); assay: LTEA_HepaRG_CASP8: Life Technologies and Expression Analysis (LTEA) Assay for cysteine-aspartic acid protease (CASP8) using HepaRG (AID 2283480)
Outline: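 Differentiated human HepaRG cells, plated 48 h then switched to serum-free induction medium, were exposed in duplicate for 48 h to 8 half-log concentrations up to 100 uM in 0.5% DMSO. CASP8 mRNA was quantified by qRT-PCR, normalized to ACTB/GAPDH/POLR2A.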

[7] = read-out: Cytochrome P450 (CYP2B6), CYP2B6 (gene 1555); assay: LTEA_HepaRG_CYP2B6: Life Technologies and Expression Analysis (LTEA) Assay for Cytochrome P450 (CYP2B6) using HepaRG (AID 2283481)
Outline: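 HepaRG cells plated 48 h, switched to serum-free induction medium, then dosed 48 h (8 points, half-log from 100 uM, 0.5% DMSO). RNA isolated; CYP2B6 expression measured by qRT-PCR; gain or loss fitted relative to DMSO.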

[8] = read-out: Cytochrome P450 2C19 (Homo sapiens) (UniProt P33261); assay: LTEA_HepaRG_CYP2C19: Life Technologies and Expression Analysis (LTEA) Assay for CYP2C19 using HepaRG (AID 2283482)
Outline: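 Transcript levels of CYP2C19 were quantified by qRT-PCR after HepaRG cells were treated for 48 hours with test chemicals up to 100 uM (eight half-log concentrations, 0.5% DMSO vehicle). Gain or loss of signal was fitted relative to DMSO.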

CYP2C8 (gene 1558) = assay: LTEA_HepaRG_CYP2C8: Life Technologies and Expression Analysis (LTEA) Assay for CYP2C8 using HepaRG (AID 2283483)
Outline: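 Differentiated human HepaRG cells were exposed for 48 h in serum-free induction medium to eight half-log concentrations up to 100 uM in 0.5% DMSO, in duplicate. CYP2C8 mRNA was measured by TaqMan qRT-PCR, normalized to ACTB, GAPDH and POLR2A, and fitted bidirectionally against DMSO.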

CYP2C9 (gene 1559) = assay: LTEA_HepaRG_CYP2C9: Life Technologies and Expression Analysis (LTEA) Assay for CYP2C9 using HepaRG (AID 2283484)
Outline: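 Differentiated human HepaRG cells were exposed 48 h in serum-free induction medium to eight half-log concentrations up to 100 uM in 0.5% DMSO. CYP2C9 mRNA was measured by qRT-PCR, normalized to ACTB, GAPDH and POLR2A, and fitted bidirectionally against DMSO.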

CYP2E1 (gene 1571) = assay: LTEA_HepaRG_CYP2E1: Life Technologies and Expression Analysis (LTEA) Assay for CYP2E1 using HepaRG (AID 2283485)
Outline: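 HepaRG cells in serum-free induction medium exposed 48 h to test chemicals, 8 half-log concentrations up to 100 uM in 0.5% DMSO, duplicate. CYP2E1 mRNA by qRT-PCR, normalized to ACTB, GAPDH, POLR2A; bidirectional fit versus DMSO.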

CYP4A11 (gene 1579) = assay: LTEA_HepaRG_CYP4A11: Life Technologies and Expression Analysis (LTEA) Assay for CYP4A11 using HepaRG (AID 2283486)
Outline: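 HepaRG, 48 h chem exposure, 8 conc (100 uM top, half-log), 0.5% DMSO vehicle; qRT-PCR readout, housekeeping-gene normalized; bidirectional curve fit vs DMSO baseline.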

[9] = read-out: Cytochrome P450 3A4 (Homo sapiens) (UniProt P08684); assay: LTEA_HepaRG_CYP3A4: Life Technologies and Expression Analysis (LTEA) Assay for CYP3A4 using HepaRG (AID 2283487)
Outline: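 In a human hepatic line (HepaRG), duplicate wells were treated 48 h with up to 100 uM chemical in half-log dilutions. Endpoint: CYP3A4 mRNA induction or loss relative to 0.5% DMSO vehicle, by qRT-PCR.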

[10] = read-out: DNA damage-inducible transcript 3 (DDIT3), DDIT3 (gene 1649); assay: LTEA_HepaRG_DDIT3: Life Technologies and Expression Analysis (LTEA) Assay for DNA damage-inducible transcript 3 (DDIT3) using HepaRG (AID 2283488)
Outline: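 Differentiated human HepaRG cells in serum-free induction medium were exposed in duplicate for 48 h to 8 concentrations (top 100 uM, half-log steps, 0.5% DMSO). DDIT3 mRNA measured by TaqMan qRT-PCR, normalized to ACTB/GAPDH/POLR2A; bidirectional fit versus DMSO.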

[11] = read-out: Pro-epidermal growth factor (Homo sapiens) (UniProt P01133); assay: LTEA_HepaRG_EGF: Life Technologies and Expression Analysis (LTEA) Assay for Epidermal growth factor (EGF) using HepaRG (AID 2283489)
Outline: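 HepaRG, 48 h dosing, 100 uM top, half-log x8, 0.5% DMSO. Readout: TaqMan qRT-PCR (Fluidigm array), housekeeping-normalized. Gain or loss of signal fit vs DMSO.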

[12] = read-out: Early growth response protein 1 (EGR1) transcription factor, EGR1 (gene 1958); assay: LTEA_HepaRG_EGR1: Life Technologies and Expression Analysis (LTEA) Assay for Early growth response protein 1 (EGR1) transcription factor using HepaRG (AID 2283490)
Outline: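 Differentiated human HepaRG cells in serum-free induction medium were exposed in duplicate for 48 h to eight concentrations (top 100 uM, half-log steps) in 0.5% DMSO. EGR1 mRNA was quantified by qRT-PCR, normalized to ACTB, GAPDH and POLR2A, and fitted bidirectionally versus DMSO.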

[13] = read-out: Ezrin (EZR), EZR (gene 7430); assay: LTEA_HepaRG_EZR: Life Technologies and Expression Analysis (LTEA) Assay for Ezrin (EZR) using HepaRG (AID 2283491)
Outline: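 Gain or loss of EZR mRNA is scored relative to 0.5% DMSO in human HepaRG cultures treated 48 h with test chemicals in duplicate, eight half-log concentrations from 100 uM.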

[14] = read-out: Cytochrome P450 (CYP24A1), CYP24A1 (gene 1591); assay: LTEA_HepaRG_CYP24A1: Life Technologies and Expression Analysis (LTEA) Assay for Cytochrome P450 (CYP24A1) using HepaRG (AID 2283478)
Outline: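 HepaRG, 48 h chemical exposure, 8-pt half-log CRC from 100 uM, 0.5% DMSO vehicle, duplicates. Endpoint: CYP24A1 mRNA by Fluidigm TaqMan qRT-PCR, normalized ACTB/GAPDH/POLR2A; gain/loss fit vs DMSO.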

Measured: AC50

Apoptosis regulator Bcl-2 (Homo sapiens), sequence (P10415 whole entry, looked up): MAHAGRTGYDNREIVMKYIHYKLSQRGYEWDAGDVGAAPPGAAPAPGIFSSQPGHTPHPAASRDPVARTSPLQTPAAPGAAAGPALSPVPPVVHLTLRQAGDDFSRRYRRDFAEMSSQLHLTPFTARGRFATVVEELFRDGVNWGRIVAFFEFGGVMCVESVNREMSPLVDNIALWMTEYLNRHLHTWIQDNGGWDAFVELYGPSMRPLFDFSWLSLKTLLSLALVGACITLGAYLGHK
Caspase-3 (Homo sapiens), sequence (P42574 whole entry, looked up): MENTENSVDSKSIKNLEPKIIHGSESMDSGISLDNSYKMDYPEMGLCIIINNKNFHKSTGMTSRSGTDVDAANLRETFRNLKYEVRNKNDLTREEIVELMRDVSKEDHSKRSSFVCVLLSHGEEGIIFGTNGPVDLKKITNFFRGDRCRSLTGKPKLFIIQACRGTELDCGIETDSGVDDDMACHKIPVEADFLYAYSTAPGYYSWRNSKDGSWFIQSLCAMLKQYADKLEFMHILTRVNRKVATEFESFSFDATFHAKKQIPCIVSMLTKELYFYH
Cytochrome P450 3A4 (Homo sapiens), sequence (P08684 whole entry, looked up): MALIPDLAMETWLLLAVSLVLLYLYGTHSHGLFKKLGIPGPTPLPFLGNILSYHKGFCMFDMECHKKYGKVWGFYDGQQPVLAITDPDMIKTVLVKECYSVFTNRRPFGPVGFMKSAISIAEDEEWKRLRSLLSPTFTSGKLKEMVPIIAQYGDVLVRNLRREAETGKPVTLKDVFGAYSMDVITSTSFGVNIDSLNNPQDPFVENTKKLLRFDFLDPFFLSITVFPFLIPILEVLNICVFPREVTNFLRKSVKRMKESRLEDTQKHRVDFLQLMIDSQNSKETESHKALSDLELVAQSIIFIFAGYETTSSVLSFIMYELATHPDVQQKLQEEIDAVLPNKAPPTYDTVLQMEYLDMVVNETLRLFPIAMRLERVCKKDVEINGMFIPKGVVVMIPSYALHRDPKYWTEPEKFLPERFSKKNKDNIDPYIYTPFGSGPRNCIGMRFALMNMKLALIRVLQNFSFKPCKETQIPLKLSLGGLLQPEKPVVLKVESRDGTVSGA
Cytochrome P450 2C19 (Homo sapiens), sequence (P33261 whole entry, looked up): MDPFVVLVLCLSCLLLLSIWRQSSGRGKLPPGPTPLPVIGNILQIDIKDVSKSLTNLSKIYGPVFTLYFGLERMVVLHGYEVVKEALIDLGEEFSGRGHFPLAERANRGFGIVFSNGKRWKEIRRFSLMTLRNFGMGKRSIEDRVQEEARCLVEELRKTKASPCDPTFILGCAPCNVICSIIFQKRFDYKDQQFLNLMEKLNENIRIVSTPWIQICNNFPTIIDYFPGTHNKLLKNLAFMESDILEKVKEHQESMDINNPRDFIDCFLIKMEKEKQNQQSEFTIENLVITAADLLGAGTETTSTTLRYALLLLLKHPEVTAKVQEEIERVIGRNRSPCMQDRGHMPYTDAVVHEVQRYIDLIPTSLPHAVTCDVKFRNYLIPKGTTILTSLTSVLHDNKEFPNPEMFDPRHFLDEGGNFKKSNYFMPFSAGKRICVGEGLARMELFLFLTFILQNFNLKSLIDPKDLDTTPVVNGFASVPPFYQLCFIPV

Oc1ccccc1Cl
not listed: [14]
inactive: all other assays above

CCCCCCCCOC(=O)c1ccc(C(=O)OCCCCCCCC)c(C(=O)OCCCCCCCC)c1
active: [5] 50.5 µM | [7] 22.4 µM
not listed: [10] | [14]
inactive: all other assays above

CCC(C)c1ccc(O)cc1 (centres undefined)
not listed: [14]
inactive: all other assays above

CNC(=O)Oc1cccc2c1OC(C)(C)C2
active: [1] 9.92 µM | [7] 3.94 µM | [8] 17.4 µM | CYP2E1 (gene 1571) 23.7 µM | [9] 6.81 µM
not listed: [12] | [14]
inactive: all other assays above

O=[N+]([O-])C(Br)(CO)CO
not listed: [12]
inactive: all other assays above

Nc1ccc(Oc2ccc(N)cc2)cc1
active: [5] 40.7 µM
not listed: [7] | [8] | [10]
inactive: all other assays above

CN(C)c1ccccc1
active: [7] 33.4 µM
not listed: [8] | [12] | [14]
inactive: all other assays above

Oc1ccc2ccc3cccc4ccc1c2c34
active: [5] 11.5 µM | CYP2E1 (gene 1571) 50 µM
not listed: [10] | [14]
inactive: all other assays above

ClC1=C(Cl)C2(Cl)C3C(Cl)C=CC3C1(Cl)C2(Cl)Cl (centres undefined)
active: [1] 22.7 µM | [7] 0.67 µM | [8] 2.22 µM | CYP2E1 (gene 1571) 7.54 µM | CYP4A11 (gene 1579) 16.1 µM | [9] 0.927 µM
not listed: [10] | [12]
inactive: all other assays above

O=C1CCCO1
active: Caspase-3 (Homo sapiens) 50 µM | [6] 78.5 µM | CYP4A11 (gene 1579) 0.0449 µM
not listed: [7]
inactive: all other assays above

[O-][Cl+]O
not listed: [8] | [11] | [12] | [14]
inactive: all other assays above

Clc1ccc(Cl)c(Cl)c1
active: [1] 50 µM | [2] 50 µM | [4] 50 µM | Caspase-3 (Homo sapiens) 50 µM | CYP2E1 (gene 1571) 50 µM | [10] 9.92 µM
not listed: [12] | [14]
inactive: all other assays above

Nc1ccc(N=Nc2ccccc2)cc1
active: [1] 20.5 µM | BCL2L11 (gene 10018) 17.6 µM | [2] 17.7 µM | [4] 50 µM | [5] 88.2 µM | [6] 17.3 µM | CYP2C8 (gene 1558) 17.3 µM | CYP2C9 (gene 1559) 14.7 µM | CYP2E1 (gene 1571) 23.7 µM | CYP4A11 (gene 1579) 13.3 µM | [10] 32.4 µM | [12] 29.4 µM
inactive: [3] | Caspase-3 (Homo sapiens) | [14] | [11] | [13]

Clc1ccccc1Cl
not listed: [8] | [10] | [12] | [14]
inactive: all other assays above
